Our source for the composite z-score and z-score values is PubChem BioAssay.

SMILES strings stand for the structures. The source made the active and inactive calls. Unless noted, no rule for the calls is given here.

A short description of experiment [1]: compounds binding Alexa647 anti-His antibody – biochemical, small-molecule microarray, 635 nm fluorescence, artefact control for SMM control protein annotation, primary screen (AID 1128).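 Also: score merges feature fluorescence with signal-to-noise for each printed compound spot.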 The note with it: higher = more signal.
The subject of experiment [2] is Human papillomavirus type 1a E7 protein (residues 1-88). In words: HPV1a E7 small-molecule binders, primary screen, biochemical, small-molecule microarray, residues 1-88, 635 nm (AID 1129). Particulars: small-molecule microarray binding, fluorescence 635 nm; higher = more signal.
Experiment [3] deals with Focal adhesion kinase 1 (Homo sapiens) (UniProt Q05397). In words: PTK2 protein binding on printed compound slides – biochemical, small-molecule microarray, 635/667 nm fluorescence, BSA, DTT, primary screen (AID 1130).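 Also: composite of spot emission at 667 nm and signal to noise over triplicate slides.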 Particulars: 635 nm fluorescence, higher = more signal.
Experiment [4] concerns Fibrinogen (Alexa647-labelled). Kind of experiment: Alexa647-fibrinogen binding to printed small molecules – biochemical, small-molecule microarray, 635/667 nm fluorescence, artefact control for SMM control-protein annotation, profiling panel (AID 1131).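 Also: z-score merges 667 nm fluorescence with per-spot signal-to-noise over triplicate slides.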 Particulars: fibrinogen-A647 binding fluorescence, higher = more signal.
In experiment [5] the target is Follistatin (Homo sapiens) (UniProt P19883). Kind of experiment: FST protein binding to printed compounds – biochemical, small-molecule microarray, 635/667 nm fluorescence, primary screen (AID 1132). The note with it: 635 nm fluorescence, higher = more signal.
For experiment [6], the target named is Fibroblast growth factor 2 (Homo sapiens) (UniProt P09038). In words: basic fibroblast growth factor binding to printed compounds – biochemical, small-molecule microarray, 635/667 nm fluorescence, primary screen (AID 1133). The note with it: FGF2, fluorescence 635/667, higher = more signal.
A short description of experiment [7]: JC-1 mitochondrial potential readout, lung cancer cells – cell-based, A549, JC-1 fluorescence, basal, 24 h, 100 nL, profiling panel (AID 1138).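 Also: A549 lung adenocarcinoma cells under basal conditions with no added stimulus; test concentration not given here.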 The note with it: higher = more signal.
The next experiment concerns Lefty1. In words: Lefty1 protein binding to printed compounds – biochemical, small-molecule microarray, 635/667 nm fluorescence, primary screen (AID 1139). Particulars: fluorescence 635/667, higher = more signal.
Experiment [8] has as its system wheat germ agglutinin (Triticum aestivum), Alexa647-labelled. In words: Alexa647-WGA lectin binding to printed small molecules – biochemical, small-molecule microarray, 635/667 nm fluorescence, artefact control for SMM control-protein annotation, profiling panel (AID 1140).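 Also: score merges 667 nm feature emission with signal to noise over triplicate slides.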 The note with it: WGA-A647 binding, 635 nm fluorescence, higher = more signal.
Experiment [9] deals with Luciferin 4-monooxygenase (Photinus pyralis) (UniProt P08659). In words: inhibition of purified Photinus pyralis luciferase – biochemical, luminescence, purified enzyme, 2006 set, primary screen (AID 1141).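 Also: cell-free assay with purified firefly luciferase at 100 ng per well in PBS; test concentration not given here.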 Particulars: purified firefly luciferase, SteadyGlo luminescence, 30 min; higher = more signal, called active from +8 up or from −8 down.
Experiment [10] concerns Wnt5a (protein binding on small-molecule microarray). In words: small molecules binding Wnt5a protein – biophysical, small-molecule microarray, 635/667 nm fluorescence, primary screen (AID 1142).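 Also: fluorescence read at 667 nm with signal to noise per printed feature.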 Particulars: 635 nm fluorescence, higher = more signal.
Experiment [11] can be described thus: ATP-based viability of Huh7 replicon cells – cell-based, CellTiter-Glo luminescence, basal, 48 h, cytotoxicity control for HCV replication inhibitor project, primary screen (AID 1143).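 Also: Huh7 hepatoma cells carrying a hepatitis C replication reporter with no stimulus; test concentration not given here.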 The note with it: higher = more signal, called active from +8 up or from −8 down. On the technique in general: In antiviral work, replicon cells carry a viral genome segment that copies itself.

A short description of experiment [12]: Pseudomonas biofilm growth suppression – PAO1 strain, BacTiter-Glo luminescence, LB-PBS, primary screen (AID 1144). Particulars: P. aeruginosa PAO1 biofilm, 12 h, higher = more signal.
Experiment [13] in a line: basal CRE-LacZ reporter activity in PC12 – cell-based, unstimulated, primary screen (AID 1145). The note with it: no forskolin, luminescence, 4.5 h, higher = more signal, called active from +8 up or from −8 down.
A short description of experiment [14]: forskolin-driven CRE-LacZ activity in PC12 – cell-based, CRE-LacZ reporter, forskolin-stimulated, primary screen (AID 1146).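 Also: PC12 cells with 6xCRE LacZ reporter stimulated by forskolin 10 µM; beta-galactosidase reporter signal reflecting CREB driven transcription.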 Particulars: luminescence, 4.5 h, higher = more signal, called active from +8 up or from −8 down.
Experiment [15] deals with Streptavidin (Streptomyces avidinii) (UniProt P22629). In words: compounds binding control protein streptavidin – biophysical, small-molecule microarray, 635/667 nm fluorescence, artefact control for SMM compound annotation, primary screen (AID 1147).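 Also: signal reflects streptavidin binding to arrayed compounds as a control protein.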 The note with it: higher = more signal.
A short description of experiment [16]: probe aInhba binding on compound microarray – biochemical, small-molecule microarray, 635/667 nm fluorescence, primary screen (AID 1148).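 Also: score merges 667nm spot fluorescence with signal-to-noise for antibody binding to printed compounds.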 Particulars: higher = more signal.
Experiment [17] concerns the target Torsin-1A (Homo sapiens) (UniProt O14656). Kind of experiment: TOR1A wild-type binding on microarray – cell lysate, small-molecule microarray, lysate, 635/667 nm, primary screen (AID 1149). The note with it: COS7 hTOR1A-WT lysate, 635 nm fluorescence, higher = more signal.
Experiment [18] has the same target. In words: torsin A mutant lysate binding on microarrays – cell lysate, small-molecule microarray, COS7 lysate, 635/667 nm fluorescence, primary screen (AID 1150).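 Also: score pools 667 nm emission and signal to noise measuring lysate protein binding.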 The note with it: COS7 hTOR1A mutant lysate, 635 nm fluorescence, higher = more signal.
For experiment [19], the system named is Sonic hedgehog protein (Shh). In words: Sonic hedgehog microarray binding compounds – biochemical, small-molecule microarray, 635/667 nm fluorescence, primary screen (AID 1151).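 Also: Shh protein binding to compounds spotted on small-molecule microarray slides; score combines spot fluorescence intensity with signal-to-noise across triplicate slides.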 Particulars: 635 nm fluorescence, higher = more signal.

Streptavidin (Streptomyces avidinii), sequence (P22629 whole entry, looked up): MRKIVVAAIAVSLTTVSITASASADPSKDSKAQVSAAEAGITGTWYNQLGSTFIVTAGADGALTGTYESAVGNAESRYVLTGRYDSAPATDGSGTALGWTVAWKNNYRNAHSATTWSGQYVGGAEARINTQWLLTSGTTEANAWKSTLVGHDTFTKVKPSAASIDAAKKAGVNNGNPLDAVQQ
Torsin-1A (Homo sapiens), sequence (O14656 whole entry, looked up): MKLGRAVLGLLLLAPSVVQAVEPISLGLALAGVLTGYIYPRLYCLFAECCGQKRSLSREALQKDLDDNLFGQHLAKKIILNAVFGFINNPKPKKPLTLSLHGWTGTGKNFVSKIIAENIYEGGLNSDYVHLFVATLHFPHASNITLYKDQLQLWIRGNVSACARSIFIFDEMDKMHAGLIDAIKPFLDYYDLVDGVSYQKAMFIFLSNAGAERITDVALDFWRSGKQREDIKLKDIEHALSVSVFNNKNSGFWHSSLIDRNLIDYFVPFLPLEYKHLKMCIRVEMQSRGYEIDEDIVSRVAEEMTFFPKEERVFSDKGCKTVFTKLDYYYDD
Fibroblast growth factor 2 (Homo sapiens), sequence (P09038 whole entry, looked up): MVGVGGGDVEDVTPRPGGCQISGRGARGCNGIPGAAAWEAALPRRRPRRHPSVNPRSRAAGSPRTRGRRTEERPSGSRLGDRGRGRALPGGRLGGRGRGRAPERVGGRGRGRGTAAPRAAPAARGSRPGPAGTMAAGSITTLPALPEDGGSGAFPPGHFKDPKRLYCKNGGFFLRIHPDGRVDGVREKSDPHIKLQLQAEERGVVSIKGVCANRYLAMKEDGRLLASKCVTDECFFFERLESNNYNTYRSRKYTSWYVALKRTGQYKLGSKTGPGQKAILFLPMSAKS
Luciferin 4-monooxygenase (Photinus pyralis), sequence (P08659 whole entry, looked up): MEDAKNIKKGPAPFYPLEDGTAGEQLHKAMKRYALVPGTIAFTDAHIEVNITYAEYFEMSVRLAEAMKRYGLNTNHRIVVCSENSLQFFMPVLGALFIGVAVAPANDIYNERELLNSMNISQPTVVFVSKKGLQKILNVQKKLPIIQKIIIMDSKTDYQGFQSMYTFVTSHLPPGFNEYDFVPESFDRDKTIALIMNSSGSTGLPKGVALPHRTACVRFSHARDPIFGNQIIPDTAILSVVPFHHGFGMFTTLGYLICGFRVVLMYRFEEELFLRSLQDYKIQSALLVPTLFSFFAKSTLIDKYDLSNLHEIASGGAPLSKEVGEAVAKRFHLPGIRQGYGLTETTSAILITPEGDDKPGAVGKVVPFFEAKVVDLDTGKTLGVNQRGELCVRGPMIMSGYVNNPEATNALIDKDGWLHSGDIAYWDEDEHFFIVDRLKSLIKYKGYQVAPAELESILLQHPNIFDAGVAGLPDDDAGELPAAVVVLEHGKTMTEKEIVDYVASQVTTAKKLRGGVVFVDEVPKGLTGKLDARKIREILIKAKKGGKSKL
Focal adhesion kinase 1 (Homo sapiens), sequence (Q05397 whole entry, looked up): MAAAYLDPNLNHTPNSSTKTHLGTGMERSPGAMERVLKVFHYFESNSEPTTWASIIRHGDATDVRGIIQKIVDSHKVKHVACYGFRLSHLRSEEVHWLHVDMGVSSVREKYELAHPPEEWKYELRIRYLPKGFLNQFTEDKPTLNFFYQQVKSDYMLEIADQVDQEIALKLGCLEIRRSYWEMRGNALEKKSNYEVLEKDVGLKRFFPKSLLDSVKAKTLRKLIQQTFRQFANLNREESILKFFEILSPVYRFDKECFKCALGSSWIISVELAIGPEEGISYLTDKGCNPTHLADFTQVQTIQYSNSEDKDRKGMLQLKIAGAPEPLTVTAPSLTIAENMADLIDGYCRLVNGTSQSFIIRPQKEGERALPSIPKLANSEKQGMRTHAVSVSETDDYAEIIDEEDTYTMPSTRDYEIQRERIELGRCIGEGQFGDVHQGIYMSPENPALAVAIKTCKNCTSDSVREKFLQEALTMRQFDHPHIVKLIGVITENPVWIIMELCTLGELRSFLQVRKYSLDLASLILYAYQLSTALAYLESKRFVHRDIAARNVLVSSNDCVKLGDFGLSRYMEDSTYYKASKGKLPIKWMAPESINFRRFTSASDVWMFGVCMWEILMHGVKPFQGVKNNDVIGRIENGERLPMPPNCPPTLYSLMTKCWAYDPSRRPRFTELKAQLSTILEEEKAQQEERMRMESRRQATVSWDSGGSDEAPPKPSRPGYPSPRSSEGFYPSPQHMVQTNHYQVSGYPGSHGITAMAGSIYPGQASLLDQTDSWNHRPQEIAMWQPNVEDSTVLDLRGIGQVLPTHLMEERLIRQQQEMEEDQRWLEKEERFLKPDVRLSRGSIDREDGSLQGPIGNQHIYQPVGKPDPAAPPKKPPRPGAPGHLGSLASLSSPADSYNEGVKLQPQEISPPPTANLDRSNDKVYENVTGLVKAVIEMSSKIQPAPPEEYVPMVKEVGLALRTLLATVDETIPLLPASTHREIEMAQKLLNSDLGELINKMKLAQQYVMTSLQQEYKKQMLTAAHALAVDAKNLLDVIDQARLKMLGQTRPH
Follistatin (Homo sapiens), sequence (P19883 whole entry, looked up): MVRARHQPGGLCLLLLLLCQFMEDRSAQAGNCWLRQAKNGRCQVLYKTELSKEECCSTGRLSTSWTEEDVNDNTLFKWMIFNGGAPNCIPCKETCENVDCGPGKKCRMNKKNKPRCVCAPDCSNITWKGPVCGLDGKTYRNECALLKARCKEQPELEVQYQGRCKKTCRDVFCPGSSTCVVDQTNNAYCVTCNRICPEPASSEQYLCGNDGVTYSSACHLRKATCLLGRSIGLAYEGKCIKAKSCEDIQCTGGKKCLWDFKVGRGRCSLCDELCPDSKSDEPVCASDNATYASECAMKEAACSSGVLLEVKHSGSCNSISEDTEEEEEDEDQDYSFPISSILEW

Take `CON=Cc1ccc(C(=O)N2[C@H](c3ccc(C)cc3)[C@@H](C)CC[C@H]2C(=O)OC)cc1`: the composite z-score in experiment [1] was 2.72; in [2] it was 0.73; in experiment [3] it was -0.176; in experiment [4], 0.53; in experiment [5], 0.419; in experiment [6], 0.412. In addition, the composite z-score was 0.595 with Lefty1; 0.112 in experiment [8]; -0.0731 in [10]; 0.651 in experiment [15]; 0.0398 in experiment [16]; 0.144 with Torsin-1A (Homo sapiens) [17]. Besides, the composite z-score is 0.568 with Torsin-1A (Homo sapiens) [18] and 0.441 in [19]. Moreover, the z-score in experiment [7] was -0.0876; in [9] it was -1.06 (inactive); in [11], -1.63 (inactive); in experiment [12] it was -0.183 (inactive); in [13] it was 0.336 (inactive); in [14], -0.158 (inactive).

As for `COC(=O)[C@@H]1CC[C@@H](C)[C@H](c2ccc(Br)cc2)N1`, the composite z-score in experiment [1] is 0.949; in [2], 0.0613; in experiment [3], 0.867; in experiment [4] it was 0.689; in [5], -0.177; in experiment [6], -0.0826. In addition, the composite z-score in the experiment on Lefty1 is -0.0352; in experiment [8] it was 0.0075; in [10] it was -0.0771; in [15], -0.165; in [16], -0.249; with Torsin-1A (Homo sapiens) [17], 0.303. The composite z-score with Torsin-1A (Homo sapiens) [18] is 0.145; in experiment [19], -0.139. Also, the z-score in experiment [7] was 0.864; in experiment [9], -0.482 (inactive); in [11], -1.09 (inactive); in experiment [12], 0.328 (inactive); in experiment [13] it was -0.258 (inactive); in experiment [14], -1.02 (inactive).

For the compound `CC(C)=CCCC(C)=CCON=C1C[C@@H](O)[C@@H](O)[C@@H]2[C@@H]3C(=O)N(c4ccc(F)cc4F)C(=O)[C@@H]3CC[C@H]12`, the composite z-score in [1] amounted to 1.33; in experiment [2] it was 1.21; in experiment [3], 0.631; in [4] it was 0.333; in experiment [5], 0.705; in [6], 0.256. Also, the composite z-score with Lefty1 is 0.515; in [8], 0.335; in experiment [10], -0.112; in [15], 0.0534; in [16], -0.0178; with Torsin-1A (Homo sapiens) [17] it was -0.37. For the same compound, the composite z-score with Torsin-1A (Homo sapiens) [18] was found to be 0.171; in experiment [19], 1.01. The z-score in experiment [7] was -0.63; in experiment [9], 0.443 (inactive); in [11], -5.27 (inactive); in experiment [12], -0.206 (inactive); in experiment [13], -1.2 (inactive); in [14] it was -0.358 (inactive).

On to `C#CCCCON=C1C[C@@H](O)[C@@H](O)[C@@H]2[C@@H]3C(=O)N(CC)C(=O)[C@@H]3CC[C@@H]12`, for which the composite z-score in [1] was 0.399; in experiment [2], 0.63; in experiment [3], -0.229; in experiment [4] it was 0.0609; in [5], 0.759; in [6] it was 0.672. Moreover, the composite z-score in the experiment with Lefty1 is 0.289; in [8], -0.0002; in experiment [10] it was -0.0855; in experiment [15], -0.0757; in experiment [16] it was -0.181; in the experiment with Torsin-1A (Homo sapiens) [17] it was 0.787. In addition, the results for the composite z-score (with Torsin-1A (Homo sapiens) [18]; in experiment [19]) were 0.555 and 1.2, respectively. For the same compound, the z-score is -0.39 in experiment [7]; 0.194 (inactive) in experiment [9]; 0.0213 (inactive) in [11]; -0.327 (inactive) in experiment [12]; -0.116 (inactive) in experiment [13]; -0.14 (inactive) in experiment [14].
